Test results: publication PMC4242493, “Sequence specificity incompletely defines the genome-wide occupancy of Myc”
Whole data set: some 33,000 sequences, median “normalized occupancy” near 0.075, cut for the highest 2% near 0.095. Many of the other results were omitted from the sample, so the highest values are more common in it than they were.

The sequences below were run against MaxL homodimer (Homo sapiens, UniProt P61244 1-160) (assay: universal protein-binding microarray (PBM); PBS-based mixture, 10 nM His-tagged protein dimer, 2% milk, 200 ng/uL BSA, 50 ng/uL salmon testes DNA, 0.02% TX-100; detection with Alexa 488 anti-His antibody;; high values mean tight binding). Conditions: protein: recombinant; tags: C-terminal His-tag (pET21a); chain copies: 2; dsDNA, one strand shown.
Method in brief: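 A His-tagged protein dimer at 10 nM was incubated on Agilent 4 x 44 K arrays of the 'all 10-mer' universal design, then labelled with 10 ng/μL fluorophore-conjugated anti-His antibody and scanned on a GenePix 4400A. A fluorescence intensity was assigned to each 8-mer. Binding occupancy is each such intensity normalised to that of the highest-ranked one.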

Chain of MaxL homodimer (P61244 whole entry): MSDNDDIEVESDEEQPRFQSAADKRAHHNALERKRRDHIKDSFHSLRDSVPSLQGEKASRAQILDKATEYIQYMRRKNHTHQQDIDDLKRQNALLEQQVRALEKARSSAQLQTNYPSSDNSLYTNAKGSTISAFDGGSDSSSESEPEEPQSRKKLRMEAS

Sequence	binding signal
ACACGATG	0.0969 normalized occupancy
CAATCACC	0.0797 normalized occupancy
AGAGCGTG	0.0963 normalized occupancy
CGCGTCGA	0.0756 normalized occupancy
AGATGCAG	0.0757 normalized occupancy
CATATGCA	0.0978 normalized occupancy
CAATTTCA	0.0751 normalized occupancy
CCCGTGTC	0.0814 normalized occupancy
GATGATAA	0.078 normalized occupancy
GATTTTTA	0.0759 normalized occupancy
GAAACGCC	0.0758 normalized occupancy
ATGCATGC	0.126 normalized occupancy
CCTCGTGC	0.133 normalized occupancy
GCATGCCA	0.108 normalized occupancy
CAGGCCTG	0.0765 normalized occupancy
CAATCTCG	0.0753 normalized occupancy
GGGTTCTA	0.0754 normalized occupancy
AGGTAACC	0.0749 normalized occupancy
GCAAGGTA	0.0757 normalized occupancy
ACCCACCA	0.088 normalized occupancy
ACGATTAG	0.0719 normalized occupancy
CCCCCACA	0.0839 normalized occupancy
ACATGCTC	0.106 normalized occupancy
CATGTACG	0.0957 normalized occupancy
ACTGCATG	0.0859 normalized occupancy

Sequence	binding signal
CGACATGC	0.0992 normalized occupancy
TCTTTCAA	0.0757 normalized occupancy
GAACATAC	0.0829 normalized occupancy
CCCCCGCG	0.0757 normalized occupancy
CAGCATAG	0.0739 normalized occupancy
CAACATGC	0.094 normalized occupancy
AGCAGACA	0.0774 normalized occupancy
AAACAACG	0.079 normalized occupancy
ACAATGTA	0.085 normalized occupancy
ACTTACAA	0.0743 normalized occupancy
CCATGATA	0.0845 normalized occupancy
GAATGTAC	0.0769 normalized occupancy
CCATGAGA	0.0896 normalized occupancy
ACCGTCCA	0.0727 normalized occupancy
CAAACAGG	0.0747 normalized occupancy
CAATGTGG	0.097 normalized occupancy
CCACACAA	0.0772 normalized occupancy
CCACGCGA	0.131 normalized occupancy
AGCTGACA	0.0754 normalized occupancy
CTATAGGA	0.0753 normalized occupancy
CTATTGTC	0.079 normalized occupancy
CATGCAAG	0.0837 normalized occupancy
AACGAGTA	0.077 normalized occupancy
CACGCCCA	0.0892 normalized occupancy
CGCATGGA	0.106 normalized occupancy

Sequence	binding signal
CTGTGTGA	0.0738 normalized occupancy
ACCACATG	0.192 normalized occupancy
AGTCACAG	0.0732 normalized occupancy
ACACATCA	0.0839 normalized occupancy
ACGTTGAA	0.083 normalized occupancy
AAATGCTA	0.0773 normalized occupancy
TTGAGAAA	0.0807 normalized occupancy
CTGCATTC	0.0735 normalized occupancy
TAGTTAAA	0.0739 normalized occupancy
CGTGCGTA	0.0916 normalized occupancy
ACTGGCCT	0.073 normalized occupancy
GCATGTTA	0.0976 normalized occupancy
GAGACATC	0.0756 normalized occupancy
GATGATTA	0.0816 normalized occupancy
CAGGTGTC	0.0839 normalized occupancy
GATGGACA	0.0742 normalized occupancy
AACTTATT	0.0797 normalized occupancy
GCATGGCC	0.0963 normalized occupancy
ACGCACTA	0.0766 normalized occupancy
AGATAATC	0.0755 normalized occupancy
ACAACCGA	0.0733 normalized occupancy
CCCATACC	0.0872 normalized occupancy
ACATGAGG	0.108 normalized occupancy
CCCTTATA	0.0809 normalized occupancy
GGCGTGGA	0.0968 normalized occupancy

Sequence	binding signal
GATGACCA	0.0763 normalized occupancy
ATGGACGG	0.0788 normalized occupancy
AAAACGAT	0.0742 normalized occupancy
ATTAGTCA	0.0775 normalized occupancy
CTTAGCCA	0.0761 normalized occupancy
ATGACATG	0.0993 normalized occupancy
AGCCCTCC	0.0723 normalized occupancy
AGTGTGTA	0.0806 normalized occupancy
AAGCGCGT	0.0758 normalized occupancy
AGTATGTG	0.081 normalized occupancy
CAACATCG	0.0784 normalized occupancy
AACCACAT	0.0973 normalized occupancy
GTAATAAA	0.076 normalized occupancy
CGACCCAC	0.0808 normalized occupancy
CGCGTGTC	0.115 normalized occupancy
ATAACACG	0.0958 normalized occupancy
AGCATGTA	0.106 normalized occupancy
CCACGAGC	0.0889 normalized occupancy
ACGTGGAC	0.106 normalized occupancy
GACGTGGA	0.087 normalized occupancy
CCTCCATC	0.0784 normalized occupancy
CCACGCTA	0.0973 normalized occupancy
ATGTGACG	0.0922 normalized occupancy
ACAACACA	0.0849 normalized occupancy
AATGTATC	0.0876 normalized occupancy

Sequence	binding signal
ATGAACAA	0.0807 normalized occupancy
AACTCTAC	0.0729 normalized occupancy
ATCTTTAC	0.0755 normalized occupancy
AGAACGTG	0.1 normalized occupancy
AATGGCAA	0.0742 normalized occupancy
CGTGATCA	0.0962 normalized occupancy
AGCACGCA	0.0909 normalized occupancy
AATGCTAG	0.079 normalized occupancy
CGGTACAC	0.0815 normalized occupancy
GGCTAGCA	0.0747 normalized occupancy
CATGTTGA	0.0943 normalized occupancy
CAACGTAG	0.0762 normalized occupancy
ATTGGCGC	0.0745 normalized occupancy
CGCCAACA	0.0741 normalized occupancy
ACATGATA	0.0928 normalized occupancy
ACATCACG	0.0884 normalized occupancy
CACGCACG	0.096 normalized occupancy
CATGGGGA	0.1 normalized occupancy
ACATGTTG	0.11 normalized occupancy
AGCGCGCG	0.0841 normalized occupancy
ACGGCATG	0.103 normalized occupancy
AAGCACGT	0.102 normalized occupancy
CGACGCTA	0.0724 normalized occupancy
CCACATAA	0.0799 normalized occupancy
AAATGCTG	0.0762 normalized occupancy

Sequence	binding signal
CCCATAAG	0.0856 normalized occupancy
ATGTGCGG	0.104 normalized occupancy
GGATGTGA	0.0786 normalized occupancy
GATGCGAC	0.0759 normalized occupancy
AAGAGCAG	0.0746 normalized occupancy
AAGTGATA	0.0795 normalized occupancy
ACGTGCAC	0.113 normalized occupancy
CTACAGAG	0.0735 normalized occupancy
CGGACGCA	0.0735 normalized occupancy
CGACAGCA	0.0797 normalized occupancy
TATGTGCA	0.084 normalized occupancy
TCACGCCA	0.0851 normalized occupancy
CCGTGACA	0.0807 normalized occupancy
GCCGTGCA	0.0768 normalized occupancy
GGTGCGGA	0.0762 normalized occupancy
ACCGTGTA	0.0779 normalized occupancy
GATGTTAC	0.0818 normalized occupancy
AGGCACCT	0.078 normalized occupancy
ATTATGAC	0.0798 normalized occupancy
ACAGGTGG	0.0985 normalized occupancy
TCTTGTAA	0.0718 normalized occupancy
ACCATCCT	0.0757 normalized occupancy
AGATACAC	0.0831 normalized occupancy
ACGCGCGA	0.0786 normalized occupancy
AGGTGTAT	0.0924 normalized occupancy

Sequence	binding signal
AAGAGGAA	0.0726 normalized occupancy
CGCCCATC	0.0733 normalized occupancy
ATGCATCA	0.0872 normalized occupancy
CGTGACCA	0.0992 normalized occupancy
ATTATGTA	0.0828 normalized occupancy
CAAATGCC	0.0743 normalized occupancy
GAGTCTGA	0.0726 normalized occupancy
CATCATGC	0.0995 normalized occupancy
ATATGCCG	0.0773 normalized occupancy
AATGTGAA	0.0782 normalized occupancy
AGGCGAGG	0.0752 normalized occupancy
ACATGCAC	0.0954 normalized occupancy
AGGAGATG	0.0762 normalized occupancy
CTTGTCAC	0.0759 normalized occupancy
ACCATGAA	0.0755 normalized occupancy
CAAACCGA	0.0737 normalized occupancy
AGCACACA	0.0906 normalized occupancy
CCATGATC	0.0848 normalized occupancy
GATATAAA	0.0756 normalized occupancy
GCACCAGC	0.0755 normalized occupancy
TCAACTAA	0.0725 normalized occupancy
ATCGTGCA	0.0816 normalized occupancy
CGTGATCC	0.0811 normalized occupancy
AGGTCACG	0.082 normalized occupancy
